PubChem BioAssay AID2807 (Vanderbilt High Throughput Screening Facility, 2010)
Results with a measured potency or affinity are listed apart. The source made the active and inactive calls. The rule behind the calls is not given here.

molecular target: Metabotropic glutamate receptor 4 (Homo sapiens) (UniProt Q14833); assay: PubChem AID 2807; conditions: CHO hmGluR4/Gqi5 calcium mobilization, PAM potentiation; series mostly up to 30 µM; potentiation (% max glutamate): at the top concentration
Sequence (Q14833 whole entry, looked up): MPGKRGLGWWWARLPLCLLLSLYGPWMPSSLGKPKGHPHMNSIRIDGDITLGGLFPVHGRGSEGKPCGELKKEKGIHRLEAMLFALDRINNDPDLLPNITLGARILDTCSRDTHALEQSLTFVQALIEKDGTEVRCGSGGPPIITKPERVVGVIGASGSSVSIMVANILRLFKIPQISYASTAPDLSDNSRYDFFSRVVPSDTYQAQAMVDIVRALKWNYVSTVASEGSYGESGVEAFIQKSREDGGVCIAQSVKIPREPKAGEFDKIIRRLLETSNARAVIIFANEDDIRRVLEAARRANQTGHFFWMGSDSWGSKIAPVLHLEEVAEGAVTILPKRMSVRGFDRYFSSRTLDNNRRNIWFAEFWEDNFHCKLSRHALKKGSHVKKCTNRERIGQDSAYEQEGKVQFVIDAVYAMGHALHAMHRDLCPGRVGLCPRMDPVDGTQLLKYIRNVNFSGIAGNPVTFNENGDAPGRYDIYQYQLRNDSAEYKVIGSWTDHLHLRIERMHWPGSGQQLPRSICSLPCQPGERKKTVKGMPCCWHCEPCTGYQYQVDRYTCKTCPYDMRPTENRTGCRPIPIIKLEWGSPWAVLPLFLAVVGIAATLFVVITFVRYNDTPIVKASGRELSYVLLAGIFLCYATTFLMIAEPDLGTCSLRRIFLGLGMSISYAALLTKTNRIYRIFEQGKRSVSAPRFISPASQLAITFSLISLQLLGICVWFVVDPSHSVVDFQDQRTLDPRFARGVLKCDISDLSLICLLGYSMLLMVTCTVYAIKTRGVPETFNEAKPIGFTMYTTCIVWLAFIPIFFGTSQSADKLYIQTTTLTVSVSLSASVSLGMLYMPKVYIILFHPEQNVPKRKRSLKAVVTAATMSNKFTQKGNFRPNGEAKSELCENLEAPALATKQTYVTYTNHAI

Potentiation (% max glutamate), inactive:
O=C(Nc1ccc(Cl)c(Cl)c1)c1ccc(-c2ccccc2)o1 18%
O=C(Nc1ccc(Cl)c(Cl)c1)c1ccccc1 29.1%
O=C(Nc1ccc(Cl)c(Cl)c1)C1CCCCC1 28.3%
O=C(Nc1ccc(Cl)c(Cl)c1)c1cc2ccccc2o1 22.2%
O=C(Nc1ccc(Cl)c(Cl)c1)c1cnccn1 15.3%
Cn1cccc1C(=O)Nc1ccc(Cl)c(Cl)c1 23.5%
